High-throughput results: PubChem, National Center for Advancing Translational Sciences (NCATS)
Shown are actives, neighbours in structure and some others; about 6% of the full set was active somewhere.
D3 antag: antagonists of human D3 dopamine receptor; P35462; D3R cells, DiscoveRx beta-arrestin luminescence, antagonist mode; active compounds read low; max response, negative = inhibition, %; 2.5% of 360,000 active; AID 652054; in the data active = max response below about -50%; inconclusive = no clear call, values can overlap the other calls; also: % is scaled to controls: 0 for no effect and ±100 for the full control effect
Target sequence (P35462 whole entry, looked up): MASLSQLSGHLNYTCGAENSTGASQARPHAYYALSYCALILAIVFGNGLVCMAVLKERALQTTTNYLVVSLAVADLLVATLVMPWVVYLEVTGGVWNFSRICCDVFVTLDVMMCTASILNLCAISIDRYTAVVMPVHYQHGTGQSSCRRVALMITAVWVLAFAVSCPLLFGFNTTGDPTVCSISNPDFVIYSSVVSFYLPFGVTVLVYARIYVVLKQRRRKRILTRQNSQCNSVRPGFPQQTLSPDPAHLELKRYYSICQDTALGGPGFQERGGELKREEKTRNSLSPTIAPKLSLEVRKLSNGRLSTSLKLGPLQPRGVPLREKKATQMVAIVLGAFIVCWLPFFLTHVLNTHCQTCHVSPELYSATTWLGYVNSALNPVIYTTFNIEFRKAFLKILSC
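Cells plated overnight at 1500 cells/well, then exposed to library compounds with dopamine controls for 90 minutes at 37 degrees C. DiscoveRx reagent added for 30–60 minutes at room temperature; luminescence read, quantitative HTS format.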
D1 antag: human D1 dopamine receptor antagonism. HEK293 TREx D1 cells, calcium flux, dopamine EC80; active compounds read low. activity change, negative = inhibition, % at 10 µM. 3.2% of 360,000 active; in the data active = activity change below about -30%; also: % is scaled to controls: 0 for no effect and ±100 for the full control effect
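Using tetracycline-induced force-coupled D1 Hek293 cells and a calcium dye, signals were followed for 180 s after compound, then for 180 s after EC80 dopamine, to detect inhibitors.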
D3 ag: D3 dopamine receptor (human) agonism; P35462; D3R DiscoveRx beta-arrestin cells, luminescence, 90 min; max activation, %; 0.58% of 410,000 active; in the data active = max activation above about 30%; also: 0% is about no effect
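Agonist mode: compounds and dopamine controls were applied to plated cells for 90 min at 37 degrees C after an overnight attachment at 1500 cells/well. Luminescent read-out followed 30 - 60 minutes at room temperature with DiscoveRx detection reagent.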
Chronic BCR inh: blocks chronic active B-cell receptor signaling; AID 493014; Potency, µM (titrated, usually from 46.1 µM), for the others: top-dose activity change, negative = inhibition, usual class: inhibitors; ABC-DLBCL IkBa-CBG/CBR reporter, luminescence ratio, 4 h; 0.05% of 340,000 active; active = well fitted inhibition curve with a large enough effect in the signal ratio, with a control signal flat, not every such curve was filed as active; inconclusive = small, poorly fitted or top-dose-only effect, or effect the other way, or a change in a side signal; the % refers to the signal ratio;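 also: potency is read from the fitted curve at half-maximal effect; plate controls were basal doxycycline-induced cells for no effect and cells given 10 µM MG132 for full effect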
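Cell line TMD8 (human ABC DLBCL), stably expressing tet-inducible CBG68-IkBa fusion and CBR; IMDM/0.5% FBS; cpd up to 46 uM; dox induction, 4 h, 37C/5% CO2; dual luminescence; green/red ratio; MG132 control.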
D1 agonist: agonists of human D1 dopamine receptor; P21728; AID 504660; activation, % at 2 µM; HEK293 T-REx D1 cells, calcium flux, agonist mode; 1% of 360,000 active; in the data active = activation above about 30%; also: 0% is about no effect
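Agonism was scored from calcium flux recorded over 180 s (1 read/s) after pintool compound addition, following a 10-cycle baseline. Cells were inducible force-coupled HEK293 TREx D1, plated overnight at 30 C and loaded with no-wash calcium dye.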
D1 PAM: human D1 dopamine receptor positive modulation. 0.036% of 360,000 active. potentiation, % at 10 µM. HEK293 TREx D1 cells, calcium flux, dopamine EC20 potentiation. AID 504651. P21728; in the data active = potentiation above about 30%; also: 0% is about no effect
Active calls of the source: *; u = inconclusive; x = not tested or not shown.

SMILES | D3 antag | D1 antag | D3 ag | Chronic BCR inh | D1 agonist | D1 PAM
COc1ccc(Cn2c(CCC(=O)Nc3cc(OC)c(OC)c(OC)c3)nc3cccnc32)cc1 | x | -47* | -12 | x | 4 | -2
CC1(C)CC(=O)c2cc(-c3nc(-c4ccc(F)cc4)cs3)c(=O)[nH]c2C1 | x | -2 | -2 | x | 1 | 1
CCc1cccc(NC(=O)Cn2c(=O)ccc3cc(S(=O)(=O)N4CCC(C)CC4)ccc32)c1 | x | -6 | -5 | x | 4 | 9
CC1(C(=O)Nc2ccc3c(c2)OCCO3)CCN1C(=O)C/C=C/c1ccccc1 (stereo not given) | 0 | x | -6 | x | x | x
Oc1c(C(c2ccc(Cl)cc2)N2CCCC2)cc(Cl)c2cccnc12 (stereo not given) | -106* | -20 | -9 | u | 17 | 3
COc1cc(/C=N/NC(=O)c2cc(-c3cccs3)nc3ccccc23)ccc1O | 53 | -1 | 9 | u | 6 | 0
COc1ccc(NS(=O)(=O)c2ccc(N3CCCC3)c(NC(=S)Nc3ccc(SC(F)F)cc3)c2)cc1 | -23 | -42* | -18 | 0% | 13 | -4
COc1cc(OC)c(NS(=O)(=O)c2ccc3c(c2)NC(=O)CCS3)cc1Cl | x | -38* | 4 | x | 15 | 2
COCCn1c(C)cc(C(=O)COC(=O)c2ccc3ncsc3c2)c1C | -55* | -9 | 7 | -12% | 9 | -6
Cc1cc(C)cc(NC(=O)CCc2c(C)nc3c(c2C)c(=O)n(C)c(=O)n3C)c1 | x | 0 | -4 | x | 3 | -3
Clc1ccc(OCCCN2CCc3ccccc3C2)c(Br)c1 | -105* | 6 | -3 | 0% | 0 | -4
O=C(OCn1ncc(Br)c(Br)c1=O)c1ccccc1Cl | -88* | -10 | -33 | u | -3 | -7
COC(=O)CC1C(=O)NCCN1C(=S)Nc1cccc(C)c1 (stereo not given) | -6 | 25 | -2 | 0% | 3 | -4
Cc1ccc(N(C)S(=O)(=O)c2cc(-c3cnc(C4CC4)o3)ccc2C)cc1 | 79 | -3 | 17 | -8% | 0 | 2
COc1ccc(S(=O)(=O)N(C)C[C@@H]2OCc3cn(nn3)CCCC(=O)N([C@@H](C)CO)C[C@H]2C)cc1 | 4 | x | -4 | x | x | x
CCC(C)(C)N1CC(=O)N(Cc2ccccc2)C(c2ccc(OC)cc2)C1=O (stereo not given) | -52* | 1 | 1 | 2% | 1 | 5
O=C(Oc1cccc2cccnc12)c1ccco1 | u | 5 | -13 | 23µM* | -1 | -1
CC(CCc1ccccc1)NC(=O)/C=C/c1ccc(Cl)cc1 (stereo not given) | 10 | -86* | -7 | -5% | 9 | -4
CCn1c(C(=O)NCc2ccccc2Br)cc2oc3ccccc3c21 | x | -4 | 42* | x | 3 | -5
Cc1cccn2c(=O)cc(COc3cccc(NC(=O)Nc4cccc(Cl)c4)c3)nc12 | x | -59* | -9 | x | 1 | -2
COCCCN=C1NN=C(c2cc(C)n(-c3ccccc3F)c2C)CS1 | u | -32* | -13 | -18% | 33* | 5
Cc1ccc(C(=O)Nc2ccc3ncccc3c2)cc1 | -19 | -11 | -14 | u | 0 | -4
Nc1c(C(=O)NCc2ccc3c(c2)OCO3)nnn1CC(=O)Nc1ccc(Br)cc1 | 4 | 5 | -3 | 26% | 6 | -4
CCOC(=O)CC(NCc1ccc(OC)c(OCC)c1)c1ccc(C)cc1 (stereo not given) | -51* | -7 | -14 | 2% | 25 | 6
O=C(OCc1ccc(C(=O)c2ccccc2)cc1)c1cccc(-c2nnc(-c3ccccc3)o2)c1 | -19 | -19 | -6 | -21% | 2 | 1
SMILES | D3 antag | D1 antag | D3 ag | Chronic BCR inh | D1 agonist | D1 PAM
CC(Cc1ccccc1)NC(=O)/C=C/c1ccc([N+](=O)[O-])cc1 (stereo not given) | 3 | -8 | -3 | u | 4 | -3
CCn1ccnc1CN(C)C(=O)c1ccc(OC2CCN(CCc3ccccc3)CC2)cc1 | u | -22 | -9 | -1% | 3 | 0
Cn1c(NCC2CCCCC2)nc2cc(-c3ccsc3)sc2c1=O | -51* | x | 4 | x | x | x
CCN(CC)C(=O)C1CCCN(c2ccc([N+](=O)[O-])cc2/C=N/NC(=O)c2ccc([N+](=O)[O-])cc2)C1 (stereo not given) | -79* | x | -7 | 7% | x | x
CCN(CC)c1ccc(/C=C2/C(=O)c3ccc(C(=O)O)cc3C2=O)cc1 | -56* | -6 | -11 | u | 261* | 0
OC(COc1ccc(Cl)cc1Cl)CN1CCc2ccccc2C1 (stereo not given) | -103* | -1 | -11 | -3% | 7 | -6
CCc1ccc(CNC(=O)CSc2cc(=O)n(CC)c3ccccc23)cc1 | x | -1 | -5 | x | 3 | 2
CCCOc1ccc(NC(=O)CC2C(=O)N(c3ccccc3)C(=O)N2CCC(C)C)cc1 (stereo not given) | x | -2 | 1 | x | 1 | 0
Cc1nnc(NC(=O)c2ccc(-c3ccc(Cl)cc3)o2)s1 | 8 | -10 | 0 | 17% | 1 | 4
COc1cc2[nH]c(=O)n(CCCC(=O)NCc3ccccc3Cl)c(=O)c2cc1OC | x | -6 | -16 | x | 2 | 1
Cc1ccccc1NC(=O)COC(=O)c1ccc(S(C)(=O)=O)c([N+](=O)[O-])c1 | -98* | -3 | -14 | u | 2 | -1
COc1ccc(C(NC(=O)C2CCN(Cc3ccc(Oc4ccccc4)cc3)CC2)c2ccccc2C)cn1 (stereo not given) | -79* | x | -15 | x | x | x
O=C(Oc1cc(-c2ccccc2)no1)c1cccc(C(F)(F)F)c1 | 5 | -5 | -4 | -1% | 4 | -3
COc1cccc(OCC(O)CN2CCc3ccccc3C2)c1 (stereo not given) | -91* | -7 | -14 | -8% | 3 | 11
COc1ccccc1N1CCN(C(=O)/C=C/c2cccs2)CC1 | 2 | 17 | 1 | 3% | -1 | 3
O=C(Cc1ccc(-c2ccccc2)cc1)NCCS(=O)(=O)N1CCN(c2ccc(F)cc2)CC1 | x | -20 | 8 | x | 4 | 1
CCOC(=O)C(=CNc1ccc(O)c(C(=O)OC)c1)C(=O)OCC | 159 | x | 57* | x | x | x
CCOC(=O)c1cc(NC(=O)COC)ccc1O | x | 9 | x | 18% | 2 | -1
O=C(C1CCCN1S(=O)(=O)c1cccc2cccnc12)N1CCn2c1nc1ccccc12 (stereo not given) | u | 15 | -11 | -1% | 0 | 2
O=C(CN1CCN(Cc2ccccc2Cl)CC1)N=Nc1c(O)[nH]c2ccccc12 | 7 | -7 | -5 | u | -1 | -3
CN1CCN(C(=O)c2ccc3c(c2)N(C)C(=O)/C(=C/c2cccc(Cl)c2)S3)CC1 | -17 | -38* | -15 | 2% | 22 | -7
